# Laboratory results: PubChem BioAssay (NCATS)
# Records with an inconclusive call do not appear. Unmarked numbers belong to inactive results. Activity calls are given as the source filed them. The call rests on the fitted dose curve; in most records, active means well fitted inhibition curve with a large enough effect; inconclusive means small, poorly fitted or top-dose-only effect; inactive means flat fitted curve, though single readings scatter.
# Biological target: Glutathione peroxidase 1 (Homo sapiens) (UniProt P07203)
# Sequence (P07203 whole entry, looked up): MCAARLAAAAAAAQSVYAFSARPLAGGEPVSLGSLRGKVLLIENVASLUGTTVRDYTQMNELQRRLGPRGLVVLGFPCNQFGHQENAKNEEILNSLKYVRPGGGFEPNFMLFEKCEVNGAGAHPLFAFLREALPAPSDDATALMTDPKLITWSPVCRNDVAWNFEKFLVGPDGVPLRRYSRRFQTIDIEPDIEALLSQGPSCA
# Experiment: Primary qHTS Assay for Inhibitors of Recombinant Selenoprotein Glutathione Peroxidase 1 (GPX1) (AID 1845191); further: nearly all actives have a fitted effect of over 65% in size
# Details: recombinant GPX1, GR-coupled NADPH fluorescence, 15 min; series mostly up to 48.8 µM; activity, negative = inhibition: at the top concentration
# From the text: Assay Provider: Elias S.J. Arner MD PhD.
# Department of Medical Biochemistry and Biophysics
# Karolinska Institutet, Solna, Stockholm, Sweden
# Selenoprotein glutathione peroxidases (GPX), like the ubiquitously expressed GPX1 and the ferroptosis modulator GPX4, enact their antioxidant activities by reducing hydroperoxides using glutathione. […] GPX1 and GPX4 inhibitors have thus shown promise as anti-cancer agents. Existing inhibitors are often promiscuous, or modulate GPX activity only indirectly, so novel direct inhibitors identified through screening against GPX1 and GPX4 could be valuable. Here, we developed optimized glutathione reductase (GR)-coupled GPX assays for the biochemical high-throughput screen (HTS) of almost 12,000 compounds with known mechanisms of action. Initial hits were triaged using a GR counter-screen, assessed for isoform specificity using a separate GPX2 assay, and were assessed for general selenocysteine-targeting activity using a thioredoxin reductase (TXNRD1) assay. With this suite of assays, we identified novel GPX1/GPX2- and GPX4-specific inhibitors and can here present a validated pipeline for future discovery research for selenoprotein-targeting agents.
# SEQUENCE No. (e.g., 1, 2, 3, etc.); […] (e.g., Cells, Incubation, Reagent, etc.); VALUE; DESCRIPTION.
# 1; Reagent 1; 3 uL; GPx1 enzyme or no enzyme control in 1536-well, black, solid Greiner assay plate.
# 2; Compound; 25 nL; Kalypsis pin tool (Wako USA) equipped with a 1536-well pin head.
# 3; Incubation; 30 min; room temperature.
# 4; Reagent 2; 1 uL; 10 nM GPX1, 1 mM GSH, 0.5 mM CHP, 0.5 mM NADPH, 100 nM GR, 0.01% BSA substrate
# 5; Detection; Fluorescence; ViewLux microplate reader, excitation 340 nm and emission 450 nm.
# 6; Incubation; 15 min; room temperature.
# 7; Detection; Fluorescence; ViewLux microplate reader, excitation 340 nm and emission 450 nm.
# NOTES (numbers refer to Sequence numbers above)
# 1. 3 uL of 16.66 nM GPX1 and 0.016% BSA in assay buffer (50 mM Tris-HCl, 2 mM EDTA (pH 7.5), 150 mM NaCl) was added to columns 3-48 of 1536-well assay plates using a BioRAPTR Flying Reagent Dispenser (Let's Go Robotics (LGR), Carlsbad, CA). A no-enzyme control (0.01% BSA in TES assay buffer) was added to columns 1-2.
# 2. 25 nL of test compounds and DMSO controls were added to each well with a pin tool (Kalypsys).
# 3. The assay plates were incubated for 30 minutes at room temperature.
# 4. 1 uL of master mix (500 nM glutathione reductase (GR), 5 mM reduced glutathione (GSH), 2.5 mM NADPH in assay buffer) was added. 1 uL of cumene hydroperoxide (CHP) ([2.5 mM] in 50% EtOH) was then added within 5 minutes to initiate the reaction. Final concentrations were: 10 nM GPX1, 1 mM GSH, 0.5 mM CHP, 0.5 mM NADPH, 100 nM GR, 0.01% BSA.
# 5. Initial fluorescence readout (t=0) at 340/450 nm was measured using a ViewLux multimodal detector (PerkinElmer, Waltham, MA).
# 7. Endpoint fluorescence readout (t=15) at 340/450 nm was measured 15 min after room temperature incubation.
# Potency means the concentration at half of the fitted maximal effect.
SMILES,outcome,Potency,"activity, negative = inhibition"
O=C1CCc2cc(S(=O)(=O)Nc3ccc(F)c(Cl)c3)c(F)cc2N1,inactive,–,–
O=C(c1ccc(F)c(F)c1Nc1ccc(I)cc1F)N1CC(O)([C@@H]2CCCCN2)C1,–,inactive,–
N#Cc1c2nc3ccccc3nc2n2ccc(NC(=O)c3cccs3)cc12,inactive,–,–
CN[C@H]1CCN(C(=O)c2ccc(Nc3ncc(F)c(-c4cnc(C)n4C(C)C)n3)cc2)C1,–,–,-14.6%
CCCCN=C(N)NC(=N)N,–,–,-0.565%
CC(C)(C)n1nc(-c2ccc(Cl)cc2)c2c(N)ncnc21,inactive,–,–
Cc1[nH]c(/C=C2\C(=O)Nc3ccccc32)c(C)c1CCC(=O)O,inactive,–,–
CCCn1cnc2c(NCc3ccc(C)s3)nc(N[C@H](CC)CO)nc21,inactive,–,–
CC1(C)CC23[C@@H]4CC(=O)[C@@H]2COC(=O)[C@@H]3CC[C@H]41,–,–,-0.513%
CNC(=O)[C@H]1O[C@@H](n2cnc3c(NCc4cccc(I)c4)nc(Cl)nc32)[C@H](O)[C@@H]1O,–,–,0.704%
CC(C)C(N)C(=O)OCC(CO)OCn1cnc2c(=O)[nH]c(N)nc21 (stereo not given),–,–,-5.9%
O=Nc1c2[nH]c3ccccc3nc-2c2ccccc12,–,–,-13.5%
Cn1c(CNc2cccc(C(=O)NCc3ccccc3C(F)(F)F)c2)nnc1-c1ccncc1,inactive,–,–
CC1=CC(=O)C(C(C)C)=C/C1=N/OC(=O)c1ccccc1C,–,–,-21.8%
c1ccc(-c2n[nH]c3c2oc2ccccc23)cc1,inactive,–,–
COC(=O)/C=C/C(=O)N(O)CCCCNCc1ccc(COC(=O)Nc2cccc3ccccc23)cc1,–,–,-1.3%
O=C(NOCCO)c1ccc2cncn2c1Nc1ccc(I)cc1F,inactive,–,–
CCOc1cccc2c1OC(c1ccc(F)cc1)C([N+](=O)[O-])=C2 (stereo not given),inactive,–,–
C/C(=C1/C(=O)Nc2ccc(NC(N)=O)cc21)c1ccc[nH]1,–,–,3.78%
O=C(O)c1ccc2c3c1cccc3c(=O)n1c3ccccc3nc21,–,–,-2.35%

SMILES,outcome,Potency,"activity, negative = inhibition"
CC1(CO)CCCC2(C)C1C(OC(=O)c1ccccc1)C=C1C(=O)OCC12O (stereo not given),inactive [at 27.7 µM],–,–
CC(CCc1ccccn1)(CCc1ccccn1)C(=O)c1ccccc1,–,–,-8.72%
C=C1C(=O)O[C@@H]2C[C@@H](C)[C@]34C[C@]5(C(=O)O[C@H]6CC(C)=C([C@H](C)CCCO)[C@H](OC(=O)C(C)CC)[C@H]65)[C@@H](C(C)=C3C[C@@H]12)[C@H]4OC(C)=O (stereo not given in full),–,–,-22.2% [at 15.3 µM]
CC(C)(C)c1ccc(CNC(=S)NCc2ccc(NS(C)(=O)=O)c(F)c2)cc1,–,14.3 µM (active),–
CCCCCC1CC1CC1CC1CCCCCCCC(=O)O (stereo not given),inactive [at 27.7 µM],–,–
COC1CC(=O)C23C(=O)NC(CC(C)C)C2C(C)C(C)=CC3/C=C(\C)CCC(O)C1O (stereo not given),inactive [at 27.7 µM],–,–
CCOC(=O)CCC(=O)O[C@H]1[C@H](O[C@@H]2[C@@H](C)[C@H](O[C@H]3C[C@@](C)(OC)[C@@H](O)[C@H](C)O3)[C@@H](C)C(=O)O[C@H](CC)[C@@](C)(O)[C@H](O)[C@@H](C)C(=O)[C@H](C)CC2(C)O)O[C@H](C)C[C@@H]1N(C)C (stereo not given in full),–,inactive,–
CN1CCN(CCC=C2c3ccccc3Sc3ccc(S(=O)(=O)N(C)C)cc32)CC1,–,–,-36.3%
O=C1NCCCc2c1oc1ccc(O)cc21,–,–,3.07%
O=C(C1=CCN2c3c(cccc31)OC[C@H]2CN1CCOCC1)c1cccc2ccccc12,inactive,–,–
CCCCCCCCCCCCCCCCOCCCOP(=O)(O)COC(CO)Cn1ccc(N)nc1=O (stereo not given),inactive,–,–
CC(=O)Nc1ccc(C(=O)NC(C)(C)C)cc1,–,–,-2.25%
C=CC(=O)c1ccc2ccccc2c1,–,–,1.02%
CC(C)c1ccc(NC(=O)C(c2ccccc2)N(C)C(=O)Cc2c[nH]c3ccccc23)cc1 (stereo not given),inactive,–,–
OCC(O)CCO/N=C1/C(c2c(O)[nH]c3ccccc23)=Nc2ccccc21 (stereo not given),inactive,–,–
COc1cccc(CNC(=O)Nc2nc(-c3ccncc3)cs2)c1,inactive,–,–
COc1cc(OC)c(C(=O)/C=C/c2ccccc2)c2c1C=CC(C)(C)O2,inactive,–,–
S=c1ssc2c1CCC2,–,14.3 µM (active),–
COC[C@H](C)Oc1cc(O[C@@H](C)Cc2ccccc2)cc(C(=O)Nc2ccc(C(=O)O)cn2)c1,inactive,–,–
CC(=O)N[C@@H](CC(=O)O)C(=O)N[C@@H](CCC(=O)O)C(=O)N[C@H](C(=O)N[C@@H](CC(=O)O)C(=O)Nc1ccc2c(C)cc(=O)oc2c1)C(C)C,–,–,-11.9%
